Screening results: PubChem BioAssay, National Center for Advancing Translational Sciences (NCATS)
Hits are enriched below; roughly 18% of the tested compounds scored in any of these assays.
IL1B secr inh: inhibitors of inflammasome signaling (IL-1 beta secretion); THP-1 LPS/ATP IL-1B secretion, AlphaLISA, 16 h; hits give low values; activity change, % at 57.5 µM; 360,000 compounds, 4.7% hits; in the data active = activity change below about -50%; inconclusive = mostly about -30% to -49%
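Secreted IL-1B measured by AlphaLISA bead assay after 16 h compound exposure of THP-1 cells; compounds (final up to 57.5 uM) added 1 h before LPS (250 ng/mL) and ATP (1.25 mM) stimulation; lower signal means less secretion.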
TDP1 block: blocks human tyrosyl-DNA phosphodiesterase 1. Q9NUW8. recombinant TDP1, AlphaScreen DNA substrate cleavage. Potency, µM (titrated, usually from 130 µM), without a hit: at the top dose activity change, negative = inhibition, usual class: inhibitors. 350,000 compounds, 0.28% hits. AID 485290; also: potency is read from the fitted curve at half-maximal effect; nearly all actives have a fitted effect of over 40% in size
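Tdp1 1 nM final; 15 min RT w/ cpd; substrate 15 nM, 5 min; beads 10 ug/ml, 10 min; AlphaScreen read. Neg ctrl: no enzyme.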
DT40 TDP1 no CPT: qHTS for Inhibitors of human tyrosyl-DNA phosphodiesterase 1 (TDP1): qHTS in cells in absence of CPT; DT40 Tdp1-/- hTDP1 cells, no CPT, ATP luminescence, 48 h; Potency, µM (top dose mostly 46.2 µM), without a hit: top-dose activity change, negative = growth inhibition, usual class: inhibitors; 420,000 compounds, 15% hits; also: potency is read from the fitted curve at half-maximal effect; nearly all actives have a fitted effect of over 55% in size
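Seeded 400 DT40-hTDP1 cells/well (vehicle DMSO, no 20 nM CPT); pinned compounds; ≥48 hr at 37 °C; CellTiter-Glo luminescence as viability measure.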
DT40 TDP1 CPT: DT40-hTDP1 cell growth loss with CPT | 420,000 compounds, 12% hits | AID 686979 | Potency, µM (titrated, usually from 46.2 µM), for the others: at the top dose activity change, negative = growth inhibition, hits mostly inhibitors | chicken DT40 Tdp1-/-;hTDP1 cells + 20 nM CPT, ATP luminescence, 48 h; also: potency is read from the fitted curve at half-maximal effect; nearly all actives have a fitted effect of over 55% in size
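Cell growth measured by CellTiter-Glo luminescence after a minimum 48 h, 37 C compound exposure with 20 nM CPT in Tdp1-knockout DT40 cells stably expressing hTDP1, seeded 400/well; qHTS titration format.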
Six1-Eya2 inh: blocks human Six1 binding to Eya2; AlphaScreen GST-Six1/His-Eya2 binding, biochemical; hits give low values; Q15475+O00167; activity change, % (no concentration beside the values); AID 651725; 360,000 compounds, 0.56% hits; in the data active = activity change below about -65%; inconclusive = mostly about -30% to -63%
Target sequence (O00167 whole entry, looked up): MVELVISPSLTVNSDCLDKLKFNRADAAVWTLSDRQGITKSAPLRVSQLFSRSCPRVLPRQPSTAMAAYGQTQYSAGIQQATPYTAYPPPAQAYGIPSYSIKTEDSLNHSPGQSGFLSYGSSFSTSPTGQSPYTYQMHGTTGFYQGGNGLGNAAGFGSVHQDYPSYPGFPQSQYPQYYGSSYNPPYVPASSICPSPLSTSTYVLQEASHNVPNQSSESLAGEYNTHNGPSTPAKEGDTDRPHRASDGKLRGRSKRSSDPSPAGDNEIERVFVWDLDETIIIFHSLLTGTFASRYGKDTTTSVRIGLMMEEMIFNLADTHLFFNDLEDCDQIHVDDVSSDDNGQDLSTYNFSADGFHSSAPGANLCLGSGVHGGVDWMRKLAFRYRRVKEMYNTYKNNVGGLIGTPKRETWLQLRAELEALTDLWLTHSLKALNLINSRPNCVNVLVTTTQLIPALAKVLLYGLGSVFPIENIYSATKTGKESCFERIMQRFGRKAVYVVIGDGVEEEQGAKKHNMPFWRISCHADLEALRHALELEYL
Target sequence (Q15475 whole entry, looked up): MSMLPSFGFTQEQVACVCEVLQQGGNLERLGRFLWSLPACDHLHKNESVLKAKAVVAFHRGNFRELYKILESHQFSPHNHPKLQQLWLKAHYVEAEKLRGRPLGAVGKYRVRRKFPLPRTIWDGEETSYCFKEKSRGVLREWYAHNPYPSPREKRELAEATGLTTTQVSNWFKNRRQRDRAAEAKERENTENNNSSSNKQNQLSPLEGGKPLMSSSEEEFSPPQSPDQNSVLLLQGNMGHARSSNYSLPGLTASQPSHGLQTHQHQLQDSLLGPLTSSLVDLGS
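Homogeneous AlphaScreen proximity assay pairing GST-Six1 with His-tagged Eya2 (added as 5X mix: 250 nM and 500 nM) in 50 mM Tris pH 8.0, 300 mM NaCl, 1 mM TCEP. Glutathione donor and nickel acceptor beads; 1 h, 37 °C, dark.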
CtBP-E1A inh: inhibitors of CtBP/E1A interaction | AlphaScreen GST-E1A/His-CtBP binding, 1536-well; hits give low values | activity change, % (concentration not given with the values) | 340,000 compounds, 0.49% hits | AID 651724; in the data active = activity change below about -65%; inconclusive = mostly about -30% to -63%
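AlphaScreen with 125 nM GST-E1A and 125 nM His-CtBP (5X stocks) in Tris pH 8.0, 300 mM NaCl, BSA, Tween 20, TCEP. Compounds preincubated 2 h at 37 deg C, then glutathione donor/nickel acceptor beads added for 1 h at 37 deg C in dark.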
* hit, by the source's call; ? = inconclusive; nt = not tested or not shown; [ ] = another dose, or the depositor's remark. Unless noted, calls follow the shape of the dose curve; as a rule, active = well fitted curve in the direction sought with a large enough effect; inconclusive = small, poorly fitted or top-dose-only effect, or another doubt; inactive = no such curve, though single readings can be large; an effect the other way counts as inactive or inconclusive. % is scaled to controls: 0 for no effect and ±100 for the full control effect.

SMILES	IL1B secr inh	TDP1 block	DT40 TDP1 no CPT	DT40 TDP1 CPT	Six1-Eya2 inh	CtBP-E1A inh
CCOc1ccccc1NC(=O)CCc1c(C)nc2c(c(C)nn2-c2ccccc2)c1C	nt	5%	16µM*	16µM*	nt	nt
COc1ccccc1C1CCN(c2ccc([N+](=O)[O-])c(OC)c2)CC1	nt	6%	?	?	-30	-21
Cc1ccc(NC(=O)CSCC(=O)Nc2ccccc2N2CCCCC2)cc1	-63*	-5%	?	?	2	-17
CCCN(CCC)C(=O)Cn1c(=O)n(-c2ccc(CC)cc2)c(=O)c2c3c(sc21)CCC3	nt	3%	16µM*	?	nt	nt
CC(=O)C1=C(c2ccc(F)cc2)N(C(C)=O)n2c(nnc2C2CCCCC2)S1	nt	-8%	23µM*	?	nt	nt
O=C(CN1C2=NCCN2c2ccccc21)N1CCOCC1	-12	5%	0%	-4%	8	5
N#CC1=C(N)NC(=S)C(C(N)=O)C1c1ccc(Cl)cc1Cl (stereo not drawn)	5	2%	18µM*	10µM*	-2	2
Cc1ccc2[nH]c(=O)c(CN(CCO)Cc3nnnn3CCc3ccccc3)cc2c1	26	3%	-25%	?	-8	-7
COc1ccc(C(=O)C(C)Oc2cccc(NC(=O)c3cccc([N+](=O)[O-])c3)c2)cc1 (stereo not drawn)	-18	8%	21µM*	?	-12	-4
CCC(C(=O)N1CCN(c2cc(Cl)ccc2C)CC1)n1nc(C)n2c(cc3occc32)c1=O (stereo not drawn)	nt	8%	15µM*	?	nt	nt
O=C(N/N=C/c1ccc(O)c2ncccc12)c1cccc(Br)c1	121	9%	4.6µM*	3.7µM*	-82*	-92*
Cc1ccc(NCC(=O)N/N=C/c2cc3ccccc3nc2Cl)cc1	-21	7%	29µM*	23µM*	-10	-10
CC1=C(C(=O)OCC2CCCCC2)C(c2ccc(Cl)cc2Cl)CC(=O)N1 (stereo not drawn)	nt	0%	21µM*	?	nt	nt
COc1cccc2sc(N(CCCN(C)C)C(=O)COc3ccc(Cl)cc3)nc12	-27	8%	?	?	0	6
COc1cc2oc3ccccc3c2cc1N(CC(=O)N1CCCCC1)S(=O)(=O)c1ccc(C)cc1	8	4%	23µM*	?	-4	-9
CCOc1ccc(Br)cc1S(=O)(=O)N1CCCN(C)CC1	-20	nt	-22%	?	12	-22
O=C(/C=C/c1ccc(Cl)cc1)NC(=S)Nc1ccccc1C(=O)O	0	4%	?	?	-6	?
COc1ccc(NC(=O)C2(C)CCN2CC2CCCCC2)cc1OC (stereo not drawn)	-12	nt	15µM*	?	-8	-4
O=C(NC(=S)Nc1cccc(NC(=S)NC(=O)c2ccccc2)c1)c1ccccc1	32	nt	10µM*	9.2µM*	-8	-4
COc1ccccc1C(=O)NC(=O)OCCn1c(C)cnc1[N+](=O)[O-]	10	3%	0%	-2%	3	0
CCOc1ccccc1-n1c(SCC(=O)N2CCOCC2)nc2ccccc2c1=O	-7	nt	-30%	1%	-1	-1
COc1ccc(N2CCN(C(c3ccc4ncccc4c3)c3nnnn3C(C)(C)C)CC2)cc1 (stereo not drawn)	-4	11%	-6%	-5%	-15	-12
CCOC(=O)N1CCC(NC(=O)CSCc2nc(-c3cccc(OC)c3)oc2C)CC1	-26	5%	?	-16%	-3	6
Cc1ccc(OCCCC(=O)Nc2ccc(Cl)c(S(=O)(=O)N3CCOCC3)c2)cc1	?	0%	18µM*	?	-2	0
CCOC(=O)C1(CCOc2ccccc2)CCN(Cc2cc(OC)ccc2OC)CC1	-7	nt	15µM*	?	-18	nt
SMILES	IL1B secr inh	TDP1 block	DT40 TDP1 no CPT	DT40 TDP1 CPT	Six1-Eya2 inh	CtBP-E1A inh
CC(C)=CCC/C(C)=C/COc1ccc2ccc(=O)oc2c1	-10	-5%	?	?	24	58
COc1ccccc1NC(=O)CSc1nnnn1-c1ccccc1F	-26	nt	20%	7%	2	0
O=C(Nc1ccccc1)c1ccc2c(c1)CCN2S(=O)(=O)c1ccccc1	-22	0%	?	?	-6	nt
COCCNC(=O)C1(C)CCN(C(=O)c2ccc3c(c2)C(C)(C)CCC3(C)C)C1 (stereo not drawn)	28	nt	26µM*	?	1	6
COc1cccc(-c2ccc3nccn3c2)c1	0	nt	-17%	?	10	3
CN(C)CCCN(C(=O)c1ccc(S(=O)(=O)N2CCc3ccccc3C2)cc1)c1nc2c(F)cc(F)cc2s1	?	9%	?	?	-16	-30
O=C(N/N=C/c1ccc(O)c([N+](=O)[O-])c1)c1ccncc1	7	nt	0%	-13%	-11	8
COc1cccc(C(=O)N2c3ccc(C)cc3C(C)(c3ccccc3)CC2(C)C)c1 (stereo not drawn)	nt	-1%[12.3 µM]	23µM*	?	nt	nt
CCCCNC(=O)c1nc(-c2cc3ccccc3[nH]2)oc1-c1ccccc1	6	nt	16µM*	?	5	0
COC(=O)[C@@]12C[C@@H](CC(=O)NCCc3ccccc3OC)C(=O)N(Cc3ccc4c(c3)OCO4)C1=CCC(C)(C)C2	?	nt	?	?	-13	-17
O=C(NNC1=NS(=O)(=O)c2ccccc21)c1ccc([N+](=O)[O-])cc1	14	6%	-27%	3%	7	3
COc1cccc(C(=O)Nc2nnc(S(=O)(=O)N(C)Cc3ccc(F)cc3)s2)c1	3	3%	-13%	-20%	-2	-1
O=C(NCc1ccc(Cl)cc1)C1CCN(S(=O)(=O)c2ccc3c(c2)CCCN3C(=O)C2CCC2)CC1	nt	7%	21µM*	16µM*	nt	nt
CCCc1cc(=O)n(-c2nc3ccccc3s2)[nH]1	11	nt	17%	0%	-1	2
CCOC(=O)N1CCC(Nc2c(OCC)c(=O)c2=O)CC1	13	5%	3%	23%	8	1
